About 79,000 compounds went through this panel and 15% of them were active in at least one assay; those are over-represented in the sample as a whole. The source made the active and inactive calls. Cut-off read from the data, not from the text of the source: active = growth inhibition above about 70%; inactive = the rest.
What was measured:
[1] = NCI Yeast Anticancer Drug Screen. Data for the wt2 strain (AID 169);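 note: 0% = growth of vehicle-treated yeast cultures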; settings: S. cerevisiae wt2 strain growth inhibition, active compounds read high
Method in brief: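 Read-out: growth inhibition versus vehicle-treated control cultures after compound exposure of the yeast strain.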

[2] = NCI Yeast Anticancer Drug Screen. Data for the mlh1 strain (AID 171);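 note: 0% = growth of vehicle-treated control cultures of the same strain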; settings: S. cerevisiae mlh1 strain growth inhibition, active compounds read high
Method in brief: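 Read-out: growth inhibition versus vehicle controls. Strain: engineered yeast with a defined DNA repair or cell cycle defect, compound-treated.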

[3] = NCI Yeast Anticancer Drug Screen. Data for the sgs1 strain (AID 173);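 note: 0% = growth of vehicle-only control cultures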; settings: S. cerevisiae sgs1 mutant, active compounds read high
Method in brief: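 Read-out: yeast growth inhibition relative to vehicle controls, following compound exposure of a strain with a defined DNA repair/cell cycle alteration.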

[4] = NCI Yeast Anticancer Drug Screen. Data for the mlh1 rad18 strain (AID 175); settings: S. cerevisiae mlh1 rad18 strain growth inhibition, active compounds read high
Method in brief: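 Yeast w/ defined DNA-repair lesions; compound exposure; growth vs vehicle controls → % inhibition.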

[5] = NCI Yeast Anticancer Drug Screen. Data for the rad18 strain (AID 177); settings: S. cerevisiae rad18 mutant growth inhibition, active compounds read high
Method in brief: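 Readout: growth inhibition vs vehicle controls. Cells: genetically altered yeast strain, DNA repair defect.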

[6] = NCI Yeast Anticancer Drug Screen. Data for the rad52 strain (AID 147);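 note: 0% = growth of vehicle-treated control cultures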; settings: S. cerevisiae rad52 mutant growth inhibition, active compounds read high
Method in brief: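 Read-out: growth inhibition versus vehicle-treated controls. Cells were a DNA repair-deficient yeast strain treated with compounds.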

[7] = NCI Yeast Anticancer Drug Screen. Data for the wt1 strain (AID 149);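 note: 0% = growth of vehicle-treated wt1 cultures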; settings: S. cerevisiae wt1 strain (SPY 50644) growth inhibition, active compounds read high
Method in brief: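 wt1 strain grown with compound or vehicle; inhibition taken from the growth difference.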

[8] = NCI Yeast Anticancer Drug Screen. Data for the rad50EPP+ strain (AID 151);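 note: 0% = growth of vehicle-treated control cultures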; settings: S. cerevisiae rad50 mutant strain, active compounds read high
Method in brief: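 Growth inhibition read against vehicle controls in rad50EPP+ yeast, a strain altered in DNA damage repair, after compound exposure.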

[9] = NCI Yeast Anticancer Drug Screen. Data for the mgt1 strain (AID 153); settings: S. cerevisiae mgt1 mutant growth inhibition, active compounds read high
Method in brief: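 mgt1 yeast grown with test compound; read-out is growth inhibition versus vehicle-treated cultures.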

[10] = NCI Yeast Anticancer Drug Screen. Data for the rad50 strain (AID 155);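 note: 0% = growth of vehicle-only cultures of the same strain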; settings: S. cerevisiae rad50 strain growth inhibition, active compounds read high
Method in brief: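 DNA repair mutant yeast, compound exposure, growth read-out; inhibition is taken relative to vehicle.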

[11] = NCI Yeast Anticancer Drug Screen. Data for the mec2-1 strain (AID 157); settings: S. cerevisiae mec2-1 strain, active compounds read high
Method in brief: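 Yeast mec2-1 mutant treated with compound. Readout: growth inhibition vs vehicle controls.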

[12] = NCI Yeast Anticancer Drug Screen. Data for the rad14 strain (AID 159);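 note: 0% = growth of vehicle-treated control cultures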; settings: S. cerevisiae rad14 strain growth inhibition, active compounds read high
Method in brief: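 DNA repair-defective yeast, compound-exposed; % growth inhibition derived by comparison with vehicle-treated controls.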

[13] = NCI Yeast Anticancer Drug Screen. Data for the sgs1 mgt1 strain (AID 161);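 note: 0% = growth of cultures given vehicle only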; settings: S. cerevisiae sgs1 mgt1 strain, active compounds read high
Method in brief: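 Inhibition of yeast growth, normalised to vehicle-treated controls, is reported for a strain bearing genetic alterations in DNA damage repair.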

[14] = NCI Yeast Anticancer Drug Screen. Data for the CLN2oe strain (AID 163);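 note: 0% = growth of vehicle-only control cultures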; settings: S. cerevisiae CLN2oe strain, active compounds read high
Method in brief: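 Read-out: yeast growth inhibition, expressed relative to vehicle-only controls. The strain bears an engineered cell-cycle alteration.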

[15] = NCI Yeast Anticancer Drug Screen. Data for the cln2 rad14 strain (AID 165);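 note: 0% = growth equal to vehicle treated cultures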; settings: S. cerevisiae cln2 rad14 strain, active compounds read high
Method in brief: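 cln2 rad14 yeast strain; compound exposure; growth inhibition read vs vehicle controls.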

[16] = NCI Yeast Anticancer Drug Screen. Data for the bub3 strain (AID 167); settings: S. cerevisiae bub3 mutant strain, active compounds read high
Method in brief: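 In this screen, a yeast mutant lacking normal mitotic checkpoint function is challenged with compound. Relative growth versus vehicle gives the inhibition value.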

[17] = at 5.0 µM (retest, dose inferred, filed as 0.5)
[18] = at 50.0 µM (retest, dose inferred, filed as 5.0)

Measured: growth inhibition

CCCCCCCCCCCC1=C(O)C(=O)C=C(O)C1=O
inactive: [1]; at 1.2 µM 3% | [1]; at 3.7 µM 8% | [2]; at 1.2 µM -12% | [2]; at 3.7 µM -9% | [2]; at 11.0 µM 37% | [3]; at 1.2 µM -19% | [3]; at 3.7 µM -11% | [3]; at 11.0 µM 46% | [4]; [17] 41% | [5]; at 1.2 µM -9% | [5]; at 3.7 µM -6% | [5]; at 11.0 µM 64%
active: [1]; at 11.0 µM 79% | [1]; at 33.0 µM 96% | [1]; at 100.0 µM 81% | [2]; at 33.0 µM 93% | [2]; at 100.0 µM 91% | [3]; at 33.0 µM 95% | [3]; at 100.0 µM 89% | [4]; [18] 90% | [4]; at 50.0 µM 72.3% | [5]; at 33.0 µM 95% | [5]; at 100.0 µM 92%

O=C1OC(CCl)CN1/N=C/c1ccc([N+](=O)[O-])o1 (stereo unspecified)
active: [6]; at 100.0 µM 88% | [8]; at 100.0 µM 73% | [10]; [18] 78% | [10]; at 100.0 µM 80% | [11]; [18] 76% | [12]; at 100.0 µM 71% | [13]; [18] 89% | [13]; at 50.0 µM 71.9% | [15]; [18] 73% | [16]; [18] 70% | [1]; at 100.0 µM 90% | [3]; at 33.0 µM 83% | [3]; at 100.0 µM 95% | [4]; [18] 92% | [4]; at 50.0 µM 87.9% | [5]; at 3.7 µM 72% | [5]; at 11.0 µM 91% | [5]; at 33.0 µM 95% | [5]; at 100.0 µM 96%
inactive: [6]; at 1.2 µM -36% | [6]; at 3.7 µM -11% | [6]; at 11.0 µM 19% | [6]; at 33.0 µM 54% | [7]; at 1.2 µM -2% | [7]; at 3.7 µM 2% | [7]; at 11.0 µM 14% | [7]; at 33.0 µM 21% | [7]; at 100.0 µM 54% | [8]; at 1.2 µM -3% | [8]; at 3.7 µM -17% | [8]; at 11.0 µM 14% | [8]; at 33.0 µM 47% | [9]; at 1.2 µM -3% | [9]; at 3.7 µM -8% | [9]; at 11.0 µM -3% | [9]; at 33.0 µM 1% | [9]; at 100.0 µM 25% | [10]; at 1.2 µM -10% | [10]; at 3.7 µM -8% | [10]; [17] 19% | [10]; at 11.0 µM 3% | [10]; at 33.0 µM 45% | [10]; at 50.0 µM 21.7% | [11]; at 1.2 µM -4% | [11]; at 3.7 µM -3% | [11]; [17] 9% | [11]; at 11.0 µM 0% | [11]; at 33.0 µM 7% | [11]; at 50.0 µM 44.2% | [11]; at 100.0 µM 19% | [12]; at 1.2 µM -7% | [12]; at 3.7 µM 0% | [12]; at 11.0 µM 14% | [12]; at 33.0 µM 38% | [13]; [17] 35% | [14]; at 1.2 µM -7% | [14]; at 3.7 µM -8% | [14]; at 11.0 µM -6% | [14]; at 33.0 µM -7% | [14]; at 100.0 µM -2% | [15]; [17] 4% | [15]; at 50.0 µM 47.1% | [16]; at 1.2 µM -8% | [16]; at 3.7 µM -4% | [16]; [17] 1% | [16]; at 11.0 µM -5% | [16]; at 33.0 µM 2% | [16]; at 50.0 µM 10% | [16]; at 100.0 µM 16% | [1]; at 1.2 µM 2% | [1]; at 3.7 µM 2% | [1]; at 11.0 µM 20% | [1]; at 33.0 µM 54% | [2]; at 1.2 µM -9% | [2]; at 3.7 µM -4% | [2]; at 11.0 µM -1% | [2]; at 33.0 µM 14% | [2]; at 100.0 µM 69% | [3]; at 1.2 µM -6% | [3]; at 3.7 µM 9% | [3]; at 11.0 µM 49% | [4]; [17] 66% | [5]; at 1.2 µM 45%

From PubChem BioAssay (NCI)
